This is part of a sample that, as a whole, favours compounds with a hit. Of some 83,000 tested, about 20% had one in any assay.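 Activity criterion: percent growth below 10, measured after cells in 96-well plates were exposed to a single compound concentration for 48 hours.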 Calls of active or inactive are those of the source.
Experiments:
Assay in all cases: NCI-60 one-dose screen, 48 h (100 = growth as untreated, 0 = no growth, -100 = all killed)
Conditions in all cases: 10 µM unless noted
T-47D breast = tested on: T-47D breast
BT-549 breast = tested on: BT-549 breast
MDA-MB-435 melanoma = tested on: MDA-MB-435 melanoma
SW-620 colon = tested on: SW-620 colon
MCF7 breast = tested on: MCF7 breast
HCT-116 colon = tested on: HCT-116 colon
HCC-2998 colon = tested on: HCC-2998 colon
KM12 colon = tested on: KM12 colon

Measured: growth

O=C(/C=C/c1ccc(Cl)cc1)/C=C/c1cc2ccccc2[nH]c1=O
active: MDA-MB-435 melanoma -1.71% | SW-620 colon 8.48% | MCF7 breast 5.22% | HCT-116 colon -55.7%
inactive: T-47D breast 48.7% | BT-549 breast 44.6% | HCC-2998 colon 73% | KM12 colon 28.3%

COc1ccc(C(=O)/C=C/c2c(Cl)c3c(c(OC)c2Cl)OCC(=O)N3)cc1
active: BT-549 breast -14.8% | MDA-MB-435 melanoma 7.18%
inactive: T-47D breast 25.1% | MCF7 breast 14.9% | HCT-116 colon 11.4% | HCC-2998 colon 41.8% | KM12 colon 15.9%

CS(=O)(=O)c1c(Nc2ccccc2)n[nH]c1N
inactive: T-47D breast 104% | BT-549 breast 89.1% | MDA-MB-435 melanoma 107% | SW-620 colon 112% | MCF7 breast 101% | HCT-116 colon 103% | KM12 colon 118%

COC(/C=C/c1ccc([N+](=O)[O-])cc1)OC
inactive: T-47D breast 52% | BT-549 breast 118% | MDA-MB-435 melanoma 96.8% | SW-620 colon 85.2% | MCF7 breast 77.2% | HCT-116 colon 27.3% | KM12 colon 110%

COc1cc(-c2c3sc(=O)[nH]c3nc3c2c(=O)[nH]n3C(C)C)cc2c1OCO2
inactive: T-47D breast 105% | BT-549 breast 105% | MDA-MB-435 melanoma 104% | SW-620 colon 104% | MCF7 breast 91.7% | HCT-116 colon 106% | KM12 colon 101%

NC(=S)N/N=C/c1cc(-c2cccc(N)c2)ccn1
inactive: T-47D breast 10.8% | BT-549 breast 55.4% | MDA-MB-435 melanoma 32.9% | SW-620 colon 35.6% | MCF7 breast 21.9% | HCT-116 colon 28.4% | KM12 colon 30%

CC(C)(C)n1cc(-c2ccnc(NCCNS(=O)(=O)c3ccccc3)c2)c(-c2cccc(O)c2)n1
inactive: T-47D breast 24.3% | BT-549 breast 26.4% | MDA-MB-435 melanoma 68.3% | MCF7 breast 36.5% | HCT-116 colon 47.2% | HCC-2998 colon 47.5% | KM12 colon 42.8%

COC(=O)C12C3C(=O)N(c4ccc(OC)cc4)C(=O)C3C(c3cn(-c4ccccc4)nc3C)N1[C@H](c1cn(-c3ccccc3)nc1C)[C@@H]1C(=O)N(c3ccc(OC)cc3)C(=O)[C@@H]12 (some centres undefined)
inactive: T-47D breast 102% | BT-549 breast 113% | MDA-MB-435 melanoma 102% | SW-620 colon 100% | MCF7 breast 102% | HCT-116 colon 104% | KM12 colon 106%

Cc1ccn2c(-c3csc(Nc4cccc(O)c4)n3)c(C)nc2c1
inactive: T-47D breast 34% | BT-549 breast 25% | SW-620 colon 33.4% | HCT-116 colon 27.6% | KM12 colon 29.9%
active: MDA-MB-435 melanoma -34.6% | MCF7 breast 6.08%

O=c1c(/C=C/c2ccco2)nnc(SCCN2CCOCC2)n1/N=C/c1ccc([N+](=O)[O-])cc1
inactive: T-47D breast 68.2% | BT-549 breast 94.6% | MDA-MB-435 melanoma 97.4% | MCF7 breast 31% | HCT-116 colon 95% | HCC-2998 colon 93.1% | KM12 colon 92%

NS(=O)(=O)N(c1cc(C(F)(F)F)cc(C(F)(F)F)c1)C1CCN(Cc2ccc(F)cc2)CC1
active: HCC-2998 colon -50.4%
inactive: T-47D breast 37.2% | BT-549 breast 81% | MDA-MB-435 melanoma 70.1% | MCF7 breast 49.6% | HCT-116 colon 38% | KM12 colon 40.2%

CC(C)n1cc2c(N)ncnc2n1
inactive: T-47D breast 93.9% | BT-549 breast 101% | MDA-MB-435 melanoma 98.6% | MCF7 breast 102% | HCT-116 colon 102% | HCC-2998 colon 122% | KM12 colon 111%

O=[N+]([O-])c1c(F)cccc1Nc1cccc(F)c1
inactive: T-47D breast 108% | BT-549 breast 118% | MDA-MB-435 melanoma 105% | MCF7 breast 90.3% | HCT-116 colon 99.5% | HCC-2998 colon 102% | KM12 colon 115%

CC(=O)OCC1OC(OC2=C(CC=C(Cl)Cl)C(=O)c3ccccc3C2=O)C(OC(C)=O)C(OC(C)=O)C1OC(C)=O (centres undefined)
active: T-47D breast -18.2%
inactive: BT-549 breast 71.2% | MDA-MB-435 melanoma 89.9% | MCF7 breast 19.9% | HCT-116 colon 31.6% | HCC-2998 colon 102% | KM12 colon 82.2%

COc1ccc(C(=O)c2sc3nc(-c4ccccc4OC)ccc3c2N)cc1OC
inactive: T-47D breast 26.4% | BT-549 breast 20.9% | MDA-MB-435 melanoma 31.7% | SW-620 colon 73.6% | MCF7 breast 62.1% | HCT-116 colon 39.3% | KM12 colon 46.1%

COc1c(C2CC(=O)Nc3c2cnn3Cc2ccco2)cc2c(c1OC)OCO2 (centres undefined)
inactive: T-47D breast 55.6% | SW-620 colon 23% | MCF7 breast 12.8% | HCT-116 colon 12.8% | KM12 colon 16.8%
active: BT-549 breast 8.74% | MDA-MB-435 melanoma -58.4%

COc1cc(C2CC(=O)Nc3c2cnn3Cc2ccco2)cc2c1OCCO2 (centres undefined)
inactive: T-47D breast 88.8% | BT-549 breast 87.7% | SW-620 colon 56.6% | MCF7 breast 54.1% | HCT-116 colon 72.5% | KM12 colon 48.4%
active: MDA-MB-435 melanoma 4.28%

CCN(CC)c1ccc(/C=C/C2=[N+](C)c3ccccc3C2(C)C)cc1
inactive: T-47D breast 14% | HCT-116 colon 13.1% | HCC-2998 colon 24.1%
active: BT-549 breast 0.697% | MDA-MB-435 melanoma -1.89% | MCF7 breast 4.72% | KM12 colon -28%

CCOC(=O)CC(=O)c1c(C)cc(C)cc1C
inactive: T-47D breast 121% | BT-549 breast 93.5% | MDA-MB-435 melanoma 98.6% | SW-620 colon 103% | MCF7 breast 97.5% | HCT-116 colon 91.2% | KM12 colon 95.5%

O=C(O)c1c([N+](=O)[O-])cnc2ccccc12
inactive: T-47D breast 83.5% | BT-549 breast 96.7% | MDA-MB-435 melanoma 102% | MCF7 breast 93% | HCT-116 colon 97.5% | HCC-2998 colon 100% | KM12 colon 111%

Brc1cccc(-c2cc(-c3ccc4c(c3)OCCO4)[nH]n2)c1
inactive: T-47D breast 29% [25 µM] | BT-549 breast 41.7% [25 µM] | MCF7 breast 10.6% [25 µM] | HCT-116 colon 21% [25 µM] | HCC-2998 colon 44.6% [25 µM] | KM12 colon 22.9% [25 µM]
active: MDA-MB-435 melanoma -40.2% [25 µM]

COc1ccc(C(=O)/C=C/c2cc3ccccc3[nH]c2=O)cc1
active: SW-620 colon -21% | HCT-116 colon 8.02% | KM12 colon -32%
inactive: T-47D breast 33.8% | BT-549 breast 21.3% | MDA-MB-435 melanoma 29.9% | MCF7 breast 15%

CN(C)c1ccc(/C=C\C2=[N+](C)c3ccccc3C2(C)C)cc1
inactive: HCC-2998 colon 23.4%
active: T-47D breast 0.627% | BT-549 breast -4.12% | MDA-MB-435 melanoma 3.88% | MCF7 breast 3.95% | HCT-116 colon 7.97% | KM12 colon -21.1%

CC[C@H](Nc1cc(C)nc(N)n1)c1nc2cccc(NCc3ccc(C(=O)NO)cc3)c2c(=O)n1-c1ccccc1
active: MDA-MB-435 melanoma -15% | HCT-116 colon -18.7%
inactive: T-47D breast 18.7% | BT-549 breast 49.1% | MCF7 breast 24.7% | HCC-2998 colon 19.9% | KM12 colon 13.1%

CCOC(=O)c1cnc2cc(Cl)c(F)cc2c1Nc1cccc(NS(C)(=O)=O)c1
inactive: T-47D breast 93.5% | BT-549 breast 105% | MDA-MB-435 melanoma 104% | MCF7 breast 92.5% | HCT-116 colon 86.5% | HCC-2998 colon 98.4% | KM12 colon 93.8%

CCN(CC)CCCCNc1ccc(NCCCCN(CC)CC)c2c1C(=O)c1ccccc1C2=O
active: SW-620 colon -7.96% | HCT-116 colon -58.4%
inactive: T-47D breast 122% | BT-549 breast 95.6% | MDA-MB-435 melanoma 56% | MCF7 breast 79.1% | KM12 colon 26.9%

O=C1c2c[n+](Cc3ccccc3)ccc2-c2nc3ccccc3c3ccnc1c23
active: T-47D breast -48.4% | BT-549 breast -30.7% | MDA-MB-435 melanoma -81.8% | MCF7 breast -42.3% | HCT-116 colon -31.5% | HCC-2998 colon -53% | KM12 colon 2.73%

CCCCCCCCSC1=CC(=O)C(OC)=C(OC)C1=O
inactive: BT-549 breast 68.8% | MCF7 breast 13.1% | KM12 colon 29.5%
active: T-47D breast -76.6% | MDA-MB-435 melanoma 7.62% | SW-620 colon -60.5% | HCT-116 colon -49.9%

CCN(CC)CC(O)CNc1c2ccc([N+](=O)[O-])cc2nc2cc(OC)c(OC)cc12 (centres undefined)
active: T-47D breast -27.9% | BT-549 breast -69.8% | MDA-MB-435 melanoma -88.4% | MCF7 breast -22.9% | HCT-116 colon -23.5% | HCC-2998 colon -68.2% | KM12 colon -37.5%

— PubChem BioAssay (NCI)
